In PubChem BioAssay AID602477 (National Center for Advancing Translational Sciences (NCATS), 2012):
Inconclusive results are not listed. Active and inactive are the calls of the source. The call rests on the fitted dose curve; in most records, active means well fitted activation curve with a large enough effect; inconclusive means small, poorly fitted or top-dose-only effect; inactive means no such curve, though single readings can be large or run the other way.

Test: FLuc inhibitory activity for the follow-up compounds in a cell-based assay to assess the activity of miR-21
Details: HeLa miR-21-FLuc reporter, luciferase luminescence, 48 h; series mostly up to 38.3 µM
Source text: NCGC Assay Overview: Firefly (Photinus pyralis) luciferase is one of the most commonly used transcriptional reporters. It is considered one of the more dynamically responsive reporters - that is, responsive to changes in reporter transcription - as it requires no post-translational modifications and is enzymatically active directly after protein synthesis (Wood, 1998). With no endogenous expression in mammalian cells and without the requirement of external excitation, it offers very little background signal, thus generally providing excellent signal to background for most assays. Previous profiling work to determine the prevalence of compounds that affect FLuc enzymatic activity (PubChem AID 411) identified that ~3% of the MLSMR library (then at ~72K) inhibited FLuc (Auld et al., 2008). […] Of the compounds identified in this profile that inhibited FLuc, 151 compounds were selected for further analysis, in an effort to better understand their mode of inhibiting FLuc. The assay described here was to determine the activity of the compounds in a cell-based firefly luciferase reporter gene assay originally designed to identify antagonists of miR-21. Compounds that inhibit miR-21 or compounds that stabilize FLuc intracellularly are identified as active compounds in the assay.
NCGC Assay Protocol Summary: Reagents: In-house detection reagent: 300mM Tris-HCl, 300mM Trizma base, 300mM MgCl, 1% Triton-X100, 5mM DTT, 500uM Coenzyme A trilithium salt (Sigma #C3019),450uM ATP (Sigma #A7699), 1mM D-luciferin sodium salt monohydrate (Biosynth #L8240) HeLa cells stably expressing firefly luciferase (FLuc) under the control of a CMV promoter (upstream) and a miR-21 binding sequence directly downstream of the gene. These cells endogenously express miR-21. Control compounds used were two known firefly luciferase inhibitors (3-(5-(3-chlorophenyl)-1,2,4-oxadiazol-3-yl)benzoic acid and 5-(2-fluorophenyl)-3-phenyl-1,2,4-oxadiazole), and DMSO. Assay Summary: 6uL of HeLa miR-21-FLuc cells in assay buffer (DMEM, Invitrogen #21063-029; 10% FBS, HyClone #SH30071.03) were dispensed at 2000cells/well (3.3 x 10^5 cells/mL) into Greiner solid-white TC-treated 1536-well plates using a Multidrop Combi (Thermo Fisher Scientific). Plates were incubated for one hour at 37 degree Celsius, 95% humidity, 5% CO2. These assay plates were then treated with 23nL of compound or DMSO using a Kalypsys pin tool, which allows for delivery of a 12-point titration of each compound to the assay plate, with a final compound concentration ranging from approximately ~38uM to 0.2nM. Assay plates were then incubated for 48 hours. After incubation, plates were allowed to come to RT for one hour prior to delivery of 3uL of 3X luciferase detection reagent. After a 15 minute incubation to allow for cell lysis, luciferase activity was measured using a ViewLux CCD imager (PerkinElmer), with an average exposure time of 2-12 seconds.

| Structure (SMILES) | Potency |
| --- | --- |
| O=C(Nc1ccccc1C(=O)O)c1cc(S(=O)(=O)NCc2ccccc2)ccc1Cl | inactive |
| O=C(Nc1ccccc1C(=O)O)c1ccccc1 | 25.2 µM (active) |
| Cc1ccc(C(=O)Nc2cccc(C(=O)O)c2)cc1S(=O)(=O)N1CCCC1 | 1 µM (active) |
| O=C(O)c1cccc(NC(=O)c2cccc(S(=O)(=O)N3CCCCC3)c2)c1 | 14.2 µM (active) |
| CCOc1ccc(C(=O)Nc2ccccc2C(=O)O)cc1 | 1.13 µM (active) |
| COc1ccc2nc(NC(=O)CCc3nc(-c4ccccc4F)no3)sc2c1 | 2.52 µM (active) |
| O=C(O)c1cccc(NC(=O)c2ccccc2NC(=O)c2ccccc2F)c1 | inactive |
| O=C(Nc1ccccc1C(=O)O)c1ccc(NC(=O)C2CCCCC2)cc1 | inactive |
| COc1ccc(C(=O)Nc2ccccc2C(=O)Nc2ccc(C(=O)O)cc2)cc1 | 8.95 µM (active) |
| Nc1cccc(-c2nc3ccc(N)cc3s2)c1 | 1.79 µM (active) |
| CN(C)S(=O)(=O)c1ccc(C(=O)Nc2cccc(C(=O)O)c2)cc1 | inactive |
| O=C(Nc1cccc(-c2nc3ccccc3s2)c1)C1=COCCO1 | 12.6 µM (active) |
| COc1cc(OC)cc(-c2nc3ccccc3s2)c1 | 3.56 µM (active) |
| O=C(Nc1ccc(-c2nc3ccccc3s2)cc1)C1=COCCO1 | 0.01 µM (active) |
| CC(=O)Oc1ccc(C(=O)Nc2ccccc2C(=O)Nc2ccc(C(=O)O)cc2)cc1 | inactive |
| Nc1ccc2nc(-c3ccc(O)cc3)sc2c1 | 0.4 µM (active) |
| CC(C)c1ccc(-c2nc3ccccc3s2)cc1 | 0.0252 µM (active) |
| COc1ccc2nc(NC(=O)CCc3ccc(OC)c(OC)c3)sc2c1 | 12.6 µM (active) |
| O=C(O)c1cccc(NC(=O)c2ccc(Cl)c(S(=O)(=O)N3CCCCCC3)c2)c1 | 0.634 µM (active) |
| Cc1cccc(C(=O)Nc2ccc(-c3nc4ccccc4s3)cc2Cl)c1 | 12.6 µM (active) |

| Structure (SMILES) | Potency |
| --- | --- |
| O=C(Nc1ccccc1C(=O)O)c1ccc(NC(=O)C2CCCO2)cc1 (stereo not given) | inactive |
| Cc1c(NS(C)(=O)=O)cccc1-c1nc2ccccc2s1 | 4 µM (active) |
| Cc1ccc(C(=O)Nc2ccccc2C(=O)O)cc1S(=O)(=O)N1CCCCCC1 | 2.83 µM (active) |
| O=C(Nc1ccccc1C(=O)O)c1ccc(Cl)c(S(=O)(=O)N2CCOCC2)c1 | 12.6 µM (active) |
| CC(C)C(=O)Nc1cccc(C(=O)Nc2ccccc2C(=O)O)c1 | inactive |
| CCOc1ccc2nc(NC(=O)c3ccoc3C)sc2c1 | 0.1 µM (active) |
| O=C(Nc1ccccc1C(=O)O)c1ccc(NC(=O)C2CC2)cc1 | inactive |
| COc1ccc2nc(NC(=O)Cc3cccs3)sc2c1 | 2.83 µM (active) |
| O=C(O)c1cccc(NC(=O)c2ccc(S(=O)(=O)c3ccccc3)cc2)c1 | inactive |
| Cc1ccc2sc(-c3ccc(N)cc3)nc2c1 | 0.0504 µM (active) |
| COc1ccc(C(=O)Nc2ccccc2C(=O)N/N=C/c2ccc(O)c(OC)c2)cc1 | inactive |
| CC(C)Oc1ccc(C(=O)Nc2ccc(-c3nc4ccccc4s3)cc2)cc1 | 1.13 µM (active) |
| COc1cccc(OC)c1C(=O)Nc1cccc(C(=O)Nc2cccc(C(=O)O)c2)c1 | inactive |
| O=C(O)c1ccc(NC(=O)c2cc(S(=O)(=O)N3CCCCC3)c(Cl)cc2Cl)cc1 | inactive |
| CCOc1ccc2nc(NC(=O)c3ccccn3)sc2c1 | 0.0565 µM (active) |
| COc1ccc2nc(NC(=O)c3cccc(S(=O)(=O)N4CCOCC4)c3)sc2c1 | 7.11 µM (active) |
| COc1ccc(-c2nc3ccccc3s2)cc1NC(=O)c1ccc(F)cc1 | 12.6 µM (active) |
| CCCC(=O)Nc1nc2ccc(OCC)cc2s1 | 2.83 µM (active) |
| Cc1ccc(C(=O)Nc2ccc(C(=O)O)cc2)cc1S(=O)(=O)Nc1ccccc1 | inactive |
| O=C(Nc1c(Cl)cc(Cl)cc1-c1nc2ccccc2s1)c1ccc(Br)o1 | 12.6 µM (active) |
